Results: PubChem BioAssay (NCATS)
Values without a mark were called inactive. Inconclusive results are not listed. Calls of active or inactive are those of the source. Unless noted, the call rests on the fitted dose curve; in most records, active means well fitted curve in either direction with a large enough effect (not every such curve was filed as active); inconclusive means small, poorly fitted or top-dose-only effect, or another doubt; inactive means flat fitted curve, though single readings scatter.

Key:
[1] = AP1 Signaling Pathway (AID 357); settings: ME-180 (cervical carcinoma) AP-1-bla reporter, EGF-induced, beta-lactamase ratio, 5 h; at 17.2 µM (top of the series) unless noted;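 further: ME-180 reporter cells stimulated with EGF at its EC50 level; on the % scale 0 is the no-effect control and ±100 the full control effect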
Procedure, shortened: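 Cells are seeded overnight, exposed to compound titrations and an EC50 level of EGF for 5 hours at 37 °C, then loaded with CCF4 dye for 2.5 hours. Beta-lactamase activity under the AP-1 element is read as a blue/green ratio.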

[2] = NFAT Signaling Pathway (AID 444); settings: Jurkat NFAT-bla M1, carbachol, beta-lactamase ratio, 5 h; at 17.2 µM (top of the series) unless noted;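 further: carbachol stimulus at about its EC50 of 1 µM final; on the % scale 0 is the no-effect control and ±100 the full control effect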
Procedure, shortened: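 Jurkat cells with NFAT-driven β-lactamase reporter and co-expressed M1 receptor, stimulated with carbachol (final 1 uM, ~EC50), compound titration, 5 h at 37 °C. CCF4 loaded 1 h at RT; 460/530 nm ratio gave %activity and AC50.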

[3] = target: Glucocorticoid receptor (Homo sapiens) (UniProt P04150); test: GR-GFP Redistribution (AID 450;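 active means compounds whose dose series gives a full or clear partial fitted curve of increased nuclear translocation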; further: potency means the concentration at half of the fitted maximal effect)
Chain of Glucocorticoid receptor (Homo sapiens) (P04150 whole entry, looked up): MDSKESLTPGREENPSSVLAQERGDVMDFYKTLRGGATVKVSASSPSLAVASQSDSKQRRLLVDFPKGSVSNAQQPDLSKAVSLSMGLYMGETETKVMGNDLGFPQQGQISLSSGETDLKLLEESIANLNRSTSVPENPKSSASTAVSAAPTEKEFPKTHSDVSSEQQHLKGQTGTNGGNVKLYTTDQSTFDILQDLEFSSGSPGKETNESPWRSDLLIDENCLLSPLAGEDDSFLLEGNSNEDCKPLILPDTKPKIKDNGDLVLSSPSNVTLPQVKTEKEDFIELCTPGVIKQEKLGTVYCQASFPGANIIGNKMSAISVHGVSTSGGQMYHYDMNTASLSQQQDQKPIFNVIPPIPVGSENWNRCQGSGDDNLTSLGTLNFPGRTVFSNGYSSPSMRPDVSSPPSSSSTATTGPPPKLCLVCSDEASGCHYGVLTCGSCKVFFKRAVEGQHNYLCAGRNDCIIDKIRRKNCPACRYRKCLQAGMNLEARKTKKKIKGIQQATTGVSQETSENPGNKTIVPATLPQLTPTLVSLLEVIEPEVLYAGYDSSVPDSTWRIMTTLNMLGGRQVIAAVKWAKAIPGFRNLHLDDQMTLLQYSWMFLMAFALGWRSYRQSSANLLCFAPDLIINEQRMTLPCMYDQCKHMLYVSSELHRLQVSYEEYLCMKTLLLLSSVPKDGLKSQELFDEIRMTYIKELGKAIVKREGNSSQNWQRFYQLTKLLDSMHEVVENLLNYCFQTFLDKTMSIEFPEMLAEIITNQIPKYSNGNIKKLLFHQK

| Structure (SMILES) | activity change, negative = inhibition [1] [%] | activity change, negative = inhibition [2] | Potency [3] [µM] |
| --- | --- | --- | --- |
| Cc1ccc(S(=O)(=O)NC(=O)Nc2ncc3c(n2)CC(c2ccco2)CC3=O)cc1 (configuration not stated) | -9.62 | 7.22% | > 20.6 |
| Cc1ccc(SCc2[nH]nc3c2C(c2ccc(C)o2)C(C#N)=C(N)O3)cc1 (configuration not stated) | -23.1 | -18.9% | > 20.6 |
| CCCCOc1cccc(-c2nnc(N)s2)c1 | -19.6 | 7.5% | > 20.6 |
| CCCCOC(=O)CSc1nc(N)c(C#N)c(-c2ccc(OC)cc2)c1C#N | -13.6 | -0.768% | > 20.6 |
| COc1ccc2[nH]c(C)c(C(=O)CN3CC(C)OC(C)C3)c2c1 (configuration not stated) | 0.748 | -1.69% | > 20.6 |
| CN(CCCCCC(=O)/C=N/O)Cc1ccccc1 | 26.2 | -28% | > 20.6 |
| CC(C)(C)n1nnc(CCc2nnn(C(C)(C)C)n2)n1 | 1.01 | -17.9% | > 20.6 |
| Clc1ccc(SCc2cn3ccsc3n2)cc1 | -22.5 | 9.85% | > 20.6 |
| CSc1nc(N2CCCC2)c2c(c1C#N)CC(C)(C)OC2 | -20.7 | -19.8% | > 20.6 |
| CCc1ccc(NC(=O)CSC2=C(C#N)C(c3ccc4c(c3)OCO4)CC(=O)N2)cc1 (configuration not stated) | -19.8 | -5.09% | > 20.6 |
| Cc1ccnc(N2CCN(c3c4c(c(C#N)c5nc6ccccc6n35)CCC4)CC2)c1 | -8.81 | -1.93% | > 20.6 |
| COC(=O)CCc1c(C)[nH]c(C(=O)OCc2ccccc2)c1C | -13.9 | -4.78% | > 20.6 |
| COc1ccc(OC)c(C2C(C(=O)c3sc(C)nc3C)=C(O)C(=O)N2CCN2CCOCC2)c1 (configuration not stated) | 4.44 | 16.6% | > 20.6 |
| O=C(NCCN1CCCCC1)c1ccc(=O)oc1 | 13.4 | 6.11% | > 20.6 |
| Cc1nc(-c2coc3cc(OCC(=O)O)ccc3c2=O)cs1 | 7.54 | -2.11% | > 20.6 |
| Cc1nn(-c2cccc(Cl)c2)c2c1C(c1ccncc1)C(C#N)=C(N)O2 (configuration not stated) | 17.6 | -16.8% | > 20.6 |
| CC1(C)Cc2c(C#N)c(NCCc3ccccc3)nc(-c3ccco3)c2CO1 | 14.4 | 80.9% [activator] (active) | > 20.6 |
| O=C(COc1ccccc1)Nc1ccc(-c2nnc(-c3ccco3)o2)cc1 | 6.06 | 7.57% | > 20.6 |
| COc1cc(-c2nn3c(COc4ccccc4)nnc3s2)cc(OC)c1OC | 0.0695 | 11.1% | > 20.6 |
| COCc1cc(C)nc(SCC(=O)Nc2ccc(C)c(C)c2)c1C#N | 2.07 | 3.23% | > 20.6 |
| COc1ccccc1C1/C(=C(/O)c2ccc(OC(C)C)cc2)C(=O)C(=O)N1c1cc(C)on1 (configuration not stated) | -28.1 | 27.8% | > 20.6 |
| Nc1nnnn1/N=C/c1ccccn1 | -1.28 | -4.47% | > 20.6 |
| C=C(Br)CN1CCN(CC(=C)Br)CC1 | 10.5 | -10.3% | > 20.6 |
| COC(=O)C(NC(C)=O)(Nc1ccccc1)C(=O)OC | 2.11 | -1.66% | > 20.6 |
| Cc1ccc(Oc2nc3c(c(=O)n(Cc4ccccc4F)c(=O)n3C)n2C)cc1 | -27.5 | 11.5% | > 20.6 |
| Cc1ccc(-c2nnc(OCCN3CCOCC3)c3ccccc23)cc1 | -9.96 | 5.38% | > 20.6 |
| O=C(Cc1ccccc1)Nc1cccc(-c2nnc(-c3ccco3)o2)c1 | -23.3 | 11.7% | > 20.6 |

| Structure (SMILES) | activity change, negative = inhibition [1] [%] | activity change, negative = inhibition [2] | Potency [3] [µM] |
| --- | --- | --- | --- |
| CCOC(=O)C1=C(N)n2c(s/c(=C\c3cccnc3)c2=O)=C(C(=O)OC)C1c1cccnc1 (configuration not stated) | -8.91 | 23.6% | > 20.6 |
| CC1(C(=O)CSc2ncn[nH]2)CCC(=O)O1 (configuration not stated) | -3.81 | 2.7% | > 20.6 |
| COC(=O)C1C(=O)CC(C)(O)C(C(=O)OC)C1c1ccccc1F (configuration not stated) | 0.159 | -0.943% | > 20.6 |
| CC1(C)C2CCC1(C)C(OC(=O)CC(=O)O)C2 (configuration not stated) | 4.82 | 8.38% | > 20.6 |
| CCN(CC)CCCN1C(=O)C(=O)/C(=C(/O)c2ccc3c(c2)CC(C)O3)C1c1ccncc1 (configuration not stated) | 0.667 | 13.1% | > 20.6 |
| Cc1ccc(-c2nn3c(-c4cccc(Cl)c4)nnc3s2)cc1 | 24.6 | -1.56% | > 20.6 |
| c1cncc(-c2nnc3sc(C4CCCCC4)nn23)c1 | -18.8 | -20% | > 20.6 |
| CC(C)(C)C1=Nn2c(nnc2-c2ccco2)SC1 | 2.22 | 11.1% | > 20.6 |
| O=C(CC(c1ccccc1)c1ccco1)N1CCOCC1 (configuration not stated) | -9.46 | 1% | > 20.6 |
| COc1cccc(OC)c1C(=O)N1CCN(S(=O)(=O)c2ccc(C)cc2)CC1 | -12.3 | -1.17% | > 20.6 |
| CCOC(=O)c1cc(CC)sc1NC(=O)C1CC1 | -23.9 | 12.8% | > 20.6 |
| COc1cccc(C2/C(=C(/O)c3ccc(C)cc3)C(=O)C(=O)N2Cc2ccco2)c1 (configuration not stated) | 2.99 | -8.9% | > 20.6 |
| CC(=O)Oc1oc(-c2ccccc2)nc1/C=N/c1ccccn1 | -71.1 | -130% (active) | > 20.6 |
| CCOC(=O)CCc1c(C)c(C#N)c2[nH]c3ccccc3n2c1=O | -16.5 | -0.365% | > 20.6 |
| Cc1cc(=O)oc(C)c1C(=O)NCC(C)NC(=O)c1c(C)cc(=O)oc1C (configuration not stated) | 0.223 | 10.2% | > 20.6 |
| COC(=O)c1ccc(C2NC(C(=O)O)CS2)cc1 (configuration not stated) | 5.95 | 6.25% | > 20.6 |
| Cn1c(=O)cc(NCc2ccccc2)[nH]c1=O | 15 | -6.77% | > 20.6 |
| CC(C)(C)OC(=O)N1CC=C2C(C#N)=C(N)C(C#N)(C#N)[C@H](c3cccnc3)[C@H]2C1 | 3.85 | 4.36% | > 20.6 |
| Cc1cccc(OCc2nc(C)cc(=O)[nH]2)c1 | 9.24 | -0.73% | > 20.6 |
| CCCCc1nc(NCCNC(=O)c2ccco2)c(C#N)c2c1CSC(C)(C)C2 | -22.7 | 12.2% | > 20.6 |
| CCOC(=O)CSC1=C(C#N)C(=O)NC(c2ccc(OC)c(OC)c2)S1 (configuration not stated) | -12.5 | -123% (active) | > 20.6 |
| CCn1cc(C(=O)NCc2ccccn2)c(=O)c2cc(F)c(N3CCN(C)CC3)cc21 | -1.53 | -29.8% | > 20.6 |
| COC(=O)/C(=C1/Oc2cc(C)oc(=O)c2S1)C(F)(F)F | 7.82 | -131% (active) | > 20.6 |
| COC(=O)CC1SC(=O)NC1=O (configuration not stated) | 6.96 | 5.58% | > 20.6 |
| Cc1cc(=O)oc2c(CN3CCCCC3)c(O)c(Cl)cc12 | 22.5 | 23.5% | > 20.6 |
| CN1C(=O)C2(N=c3ccccc3=N2)c2ccccc21 | 15.2 | 25.6% | > 20.6 |
| N#Cc1c(N)nc(SCC(=O)NCc2ccc3c(c2)OCO3)c(C#N)c1-c1cccs1 | -27.2 | -13.6% | > 20.6 |
